Results as given in PubChem BioAssay AID1903 (Southern Research Specialized Biocontainment Screening …, 2009).
“And” between values parts separate entries of the source, which are not always exact repeats. Equal values may be shown once. Among all 310,000 compounds or so, about 1,200 (0.39%) were called active. Not all results are given here. Results with a measured potency or affinity are listed apart. A number with no mark means an inactive call. No rule for the calls is given here.

Target: Large T antigen (Simian virus 40) (UniProt P03070)
Sequence (P03070 whole entry, looked up): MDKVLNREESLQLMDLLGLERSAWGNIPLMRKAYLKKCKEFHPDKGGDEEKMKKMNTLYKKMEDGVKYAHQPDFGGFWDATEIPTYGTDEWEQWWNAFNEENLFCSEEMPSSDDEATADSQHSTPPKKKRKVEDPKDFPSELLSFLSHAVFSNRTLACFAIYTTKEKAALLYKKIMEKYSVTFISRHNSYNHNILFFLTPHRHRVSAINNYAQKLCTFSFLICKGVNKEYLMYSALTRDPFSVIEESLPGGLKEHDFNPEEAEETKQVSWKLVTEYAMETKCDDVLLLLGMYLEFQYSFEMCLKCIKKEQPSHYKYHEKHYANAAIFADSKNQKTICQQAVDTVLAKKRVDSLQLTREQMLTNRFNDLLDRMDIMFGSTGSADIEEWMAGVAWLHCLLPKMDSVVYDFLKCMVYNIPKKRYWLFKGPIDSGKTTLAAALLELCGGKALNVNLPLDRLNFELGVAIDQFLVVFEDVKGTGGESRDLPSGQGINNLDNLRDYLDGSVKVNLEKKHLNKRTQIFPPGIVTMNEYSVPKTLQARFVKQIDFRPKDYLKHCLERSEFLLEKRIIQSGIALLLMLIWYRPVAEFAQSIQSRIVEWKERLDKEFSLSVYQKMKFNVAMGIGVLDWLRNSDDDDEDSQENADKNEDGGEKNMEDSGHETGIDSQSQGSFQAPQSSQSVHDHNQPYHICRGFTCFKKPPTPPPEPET
Experiment: TAg ATPase/helicase activity blockers – biochemical (AID 1903)
Settings: SV40 large T antigen ATPase/helicase inhibition assay; at 20 µM; active compounds read high

SMILES	inhibition
c1ccc(-n2cc(CN3CCCC(CN4CCCC4)C3)c(-c3ccc4c(c3)OCO4)n2)cc1 (stereo unspecified)	0.36%
CC(=O)c1cccc(NC(=O)CCNC(=O)c2ccccc2Cl)c1	7.59%
O=C(N/N=C(\c1ccccc1)c1cccnc1)c1ccc(O)cc1	14.2%
O=C(N/N=C(\c1ccccc1)c1cccnc1)c1cccc(F)c1	8.05%
CCOC(=O)C1CCCN(C(=O)c2cn(CC)c3ccc(S(=O)(=O)N(C)C)cc3c2=O)C1 (stereo unspecified)	12.6%
Cc1c(Cl)cccc1NC(=O)Cn1cnc(S(=O)(=O)N2CCCC2)c1	12.7%
CC(NC(=S)Nc1ccc(Cl)cc1)C(c1ccccc1)N1CCOCC1 (stereo unspecified)	8.17%
CC[n+]1c(C)sc2cc(OC)ccc21	8.13%
COc1ccc2sc(C)[n+](C)c2c1	11.2%
Cn1c(SCC(=O)Nc2ccc3c(c2)OCCO3)nnc1-c1cccnc1	-0.17%
COc1ccccc1N1CCN(/N=C/c2cccc(O)c2)CC1	7.2%
COc1ccc(/C=N/N2CCN(c3ccccc3OC)CC2)cc1OC	6.87%
Fc1ccc(C2=Nn3c(nnc3-c3ccco3)SC2)cc1	9.39%
c1ccc(C2=Nn3c(nnc3-c3ccco3)SC2)cc1	10.2%
CN1N=C(C(=O)N2CCCC(C(=O)c3cccc(C(F)(F)F)c3)C2)CCC1=O (stereo unspecified)	2.73%
CCOc1ccccc1/C=N/n1c(COc2ccccc2)n[nH]c1=S	14.8%
CCN(CC)c1ccc(/C=c2\sc3nc4ccccc4n3c2=O)c(O)c1	11.3%
O=c1/c(=C/c2ccc(O)c([N+](=O)[O-])c2)sc2nc3ccccc3n12	9.09%
O=C(O)COCC(=O)Nc1ccc(-n2cnnn2)cc1	3.06%
C/C(=N\NC(=O)c1cccc(N/N=C(\C)c2ccc([N+](=O)[O-])cc2)c1)c1ccc([N+](=O)[O-])cc1	7.03%
C/C(=N\NC(=O)Cn1nc(C)c([N+](=O)[O-])c1C)c1ccc(O)cc1	34.5%
C/C(=N\NC(=O)Cn1cc([N+](=O)[O-])cn1)c1ccco1	-0.91%
C/C(=N\NC(=O)c1ccc([N+](=O)[O-])cc1)c1cccc([N+](=O)[O-])c1	6.04%
CC1(C)C2CCC(C2)C1(C)NC(=O)CNCc1cccs1 (stereo unspecified)	5.5%

SMILES	inhibition
Cc1cccc(CS(=O)(=O)Cc2ccc(C(=O)NC(C)c3ccccc3)o2)c1 (stereo unspecified)	2.72%
Cc1onc(-c2ccccc2)c1C(=O)Nc1ccc(S(=O)(=O)N2CCCC2)cc1	4.98%
COc1ccc(C=C(C(C)=O)C(C)=O)cc1OC	16.2%
COc1cc(/C=C/C(=O)CC(=O)/C=C/c2ccc(O)c(OC)c2)ccc1O	17.5%
N#C/C(=C\c1cccc(O)c1)C(=O)N1CCCCC1	13.5%
N#C/C(=C\c1ccc(O)c(Br)c1)C(=O)N1CCCCC1	9.59%
CC(=O)C1C(c2ccncc2)NC(=O)NC1(O)C(F)(F)F (stereo unspecified)	18.7%
Cn1/c(=N/NC(=O)c2ccccc2Br)sc2ccccc21	5.44%
CCOCCn1c(=NC(=O)CSCC(=O)Nc2cc(C)on2)sc2cc(OC)ccc21	-3.67%
Cc1ccc(S(=O)(=O)N(C)CC(=O)N2CCOCC2)cc1	0.93%
OCCN(C=NC1=NN(c2cccc(C(F)(F)F)c2)CC1)CCO	29.5%
CCN(C=NC1=NN(c2cccc(C(F)(F)F)c2)CC1)CC	22.2%
O=C(N/N=C/c1ccc2c(c1)OCO2)c1ccccn1	9.83%
Cc1ccc(S(=O)(=O)c2nc(-c3ccccc3Cl)oc2N(C)C)cc1	-3.31%
O=C(CCc1c[nH]c2ccccc12)OCC(=O)N1CCN(S(=O)(=O)c2ccccc2)CC1	10.9%
COc1cnc(-c2ccccn2)nc1Oc1ccc(Cl)cc1	11.2%
COc1cnc(-c2ccccn2)nc1Oc1ccccc1Cl	5.1%
Cc1c(C(=O)N2CCOCC2)c(S(=O)(=O)Nc2cccc(C#N)c2)c(C)n1C	5.47%
CCOc1c(Cl)cc(CNc2ccc(N3CCCC3)cc2)cc1OC	21.6%
COc1cc(CNc2ccc(N3CCOCC3)cc2)cc(Br)c1OC	29.9%
CCOc1cc(CNc2ccc(N3CCOCC3)cc2)cc(Br)c1OCC	36.3%
CCOc1cc(CNc2ccc(N3CCCC3)cc2)cc(Cl)c1OC	12.8%
COc1cc(CNc2ccc(N3CCN(C(C)=O)CC3)cc2)ccc1OCc1ccc(F)cc1	19.5%
CCOc1cc(C(=O)Nc2ccc(N3CCN(C(C)=O)CC3)cc2)cc(OCC)c1OCC	-4.85%

SMILES	inhibition
COc1ccc(N(CC(=O)O)S(=O)(=O)c2cccnc2)cc1	9.79%
Cn1cnc(S(=O)(=O)N2CCN(C(c3ccc(F)cc3)c3ccc(F)cc3)CC2)c1	11.7%
COC(=O)c1ccc(C(=O)N2CCCC(Nc3ccc(F)c(F)c3)C2)cc1 (stereo unspecified)	13.5%
COc1cccc(NC(=S)NN=C2CCC(C(C)(C)C)CC2)c1 (stereo unspecified)	4.61%
COc1cc(/C=C(\C#N)C(=O)c2c[nH]c3ccccc23)cc(OC)c1O	24.5%
N#C/C(=C/c1ccc(O)c(O)c1)C(=O)NCc1ccc(Cl)cc1	35%
CCOC(=O)/C(C#N)=C\c1ccc(O)c(OC)c1	36.3%
N#C/C(=C\c1cccc(Cl)c1)C(=O)c1ccccc1	45.6%
O=S(=O)(c1ccc2oc3ccc(S(=O)(=O)N4CCCCC4)cc3c2c1)N1CCCCC1	-0.2%
CC1CCC(NC(=O)CNC(=O)Cc2cccc3ccccc23)CC1 (stereo unspecified)	-1.39%
Cc1ccc(NCN2C(=O)C3C4C=CC(C4)C3C2=O)cc1 (stereo unspecified)	5.54%
O=C1C2C3C=CC(C3)C2C(=O)N1CNc1ccc(O)cc1 (stereo unspecified)	37.4%
CCN(CC)C(=O)COc1ccc2c(-c3ccc(OC)cc3)cc(=O)oc2c1	11.6%
Oc1ccc(/C=N/Nc2cc(N3CCCC3)nc(N3CCCC3)n2)cc1O	42%
Oc1cccc(/C=N/Nc2cc(N3CCOCC3)nc(N3CCOCC3)n2)c1	-5.16%
COc1cc(/C=C2\SC(=S)N(NC(=O)c3ccncc3)C2=O)ccc1O	31.8%
CCOc1ccc(/C=C2\SC(=S)N(NS(=O)(=O)c3ccc(C)cc3)C2=O)cc1OC	31.2%
COc1cc(/C=C2\SC(=S)N(NS(=O)(=O)c3ccccc3)C2=O)cc(OC)c1OC	11.2%
CCOc1cc(/C=C2\SC(=S)N(NS(=O)(=O)c3ccccc3)C2=O)ccc1O	38.4%
CCOc1cc(/C=C2\SC(=S)N(NC(=O)c3cccnc3)C2=O)ccc1O	33.1%
COc1cc(/C=C2\SC(=S)N(NS(=O)(=O)c3ccc(C)cc3)C2=O)cc(OC)c1OC	20.8%
CCCCNC(=O)C1CCCN1C(=O)Nc1ccccc1 (stereo unspecified)	4.68%
C=CCOCCN1C(=O)C2C3C=CC(C2C1=O)C1C2C(=O)N(CCOCC=C)C(=O)C2C31 (stereo unspecified)	7.04%
O=C(CSc1ccc(F)cc1)NNC(=O)c1ccccc1Br	7.8%

SMILES	inhibition
COc1ccc(CCN=C(N)NS(=O)(=O)c2ccc(C)c(C)c2)cc1	23.6%
CCOc1cc(C(=O)N2CCC3(CC2)NCCc2[nH]cnc23)cc(OCC)c1OCC	8.46%
O=C(OCc1ccc(Br)cc1)c1cnc(Cl)c(Cl)c1	6.01%
COCCNC(=O)c1ccc(C2SCC(=O)N2CCc2ccccc2)cc1 (stereo unspecified)	2.84%
COc1cccc(NC(=O)C2Cc3ccccc3CN2C(=O)c2ccco2)c1 (stereo unspecified)	10.4%
CCOc1ccc(N(CC(=O)NCc2ccccc2)C(=O)Cn2nnc(-c3ccc(C)o3)n2)cc1	3.98%
COc1cc2c(cc1OC)-c1cc3ccc(OC)c(OC)c3c[n+]1CC2	10.3%
COc1ccc2cc3[n+](cc2c1OC)CCc1cc2c(cc1-3)OCO2	13.6% and 21.3%
CCC1(CC)Cc2ccccc2C2=C(C(=O)N3CCCCC3)C(=O)C(=O)N21	3.53%
CSc1ccc(-c2nc(CSCC(=O)NCCCN3CCCC3=O)c(C)o2)cc1	8.19%
FC(F)(F)c1ccccc1Nc1nccs1	3.87%
Cc1nsc(Nc2ccccc2)c1C#N	11.3%
CCOC(=O)CC(NC(=O)CCc1c(C)nc2nc(C)nn2c1C)c1ccc(C)cc1 (stereo unspecified)	1.45%
CC(Oc1ccc2c(c1)oc(=O)c1ccccc12)C(=O)NCCN1CCOCC1 (stereo unspecified)	4.69%
O=C(CSc1ccc(Cl)cc1)NNC(=O)c1cccnc1	28.6%
O=c1nccc(N/N=C/c2ccccc2)[nH]1	2.59%
C#CCOCCOCCOCCNc1nc(N2CCN(C(=O)CCCCCCCCCCNC(=O)[C@H](CCCCN)n3cc(C[C@@H](C)CC)nn3)CC2)nc(N2CCN(C(=O)CCCCCCCCCCNC(=O)[C@H](CCCN=C(N)N)n3cc(C[C@@H](C)CC)nn3)CC2)n1	35.8%
C#CCOCCOCCOCCNc1nc(N2CCN(C(=O)CCCCCCCCCCNC(=O)[C@H](CO)n3cc(CCCSC)nn3)CC2)nc(N2CCN(C(=O)CCCCCCCCCCNC(=O)[C@H](CCCN=C(N)N)n3cc(C[C@@H](C)CC)nn3)CC2)n1	20.2%
C#CCOCCOCCOCCNc1nc(N2CCN(C(=O)CCCCCCCCCCNC(=O)[C@H](CCCCN)n3cc(CCO)nn3)CC2)nc(N2CCN(C(=O)CCCCCCCCCCNC(=O)[C@H](CCCCN)n3cc(C[C@@H](C)CC)nn3)CC2)n1	22.1%
C#CCOCCOCCOCCNc1nc(N2CCN(C(=O)CCCCCCCCCCNC(=O)[C@H](CO)n3cc(CCCCCN)nn3)CC2)nc(N2CCN(C(=O)CCCCCCCCCCNC(=O)[C@H](CCCN=C(N)N)n3cc(C[C@@H](C)CC)nn3)CC2)n1	36.3%
C#CCOCCOCCOCCNc1nc(N2CCN(C(=O)CCCCCCCCCCNC(=O)[C@H](CCCCN)n3cc(CCCC(=O)O)nn3)CC2)nc(N2CCN(C(=O)CCCCCCCCCCNC(=O)[C@H](CCCN=C(N)N)n3cc(C[C@@H](C)CC)nn3)CC2)n1	15.3%
C#CCOCCOCCOCCNc1nc(N2CCN(C(=O)CCCCCCCCCCNC(=O)[C@H]([C@@H](C)CC)n3cc(CCCCN=C(N)N)nn3)CC2)nc(N2CCN(C(=O)CCCCCCCCCCNC(=O)[C@H](CO)n3cc(CCCCCN)nn3)CC2)n1	28.3%
C#CCOCCOCCOCCNc1nc(N2CCN(C(=O)CCCCCCCCCCNC(=O)[C@@H](CCSC)n3cc(CCO)nn3)CC2)nc(N2CCN(C(=O)CCCCCCCCCCNC(=O)[C@H]([C@@H](C)CC)n3cc(CCCCN=C(N)N)nn3)CC2)n1	5%
C#CCOCCOCCOCCNc1nc(N2CCN(C(=O)CCCCCCCCCCNC(=O)[C@H](CCCCN)n3cc(CCO)nn3)CC2)nc(N2CCN(C(=O)CCCCCCCCCCNC(=O)[C@H](CCCN=C(N)N)n3cc(C[C@@H](C)CC)nn3)CC2)n1	30.2%
